# Rows were chosen to be rich in hits. Some 3% of all compounds tested hit in one or more screens of this group.
# SENP8 block-1 = blocks human SENP8 cleavage of Nedd8 substrate; AID 602440; inhibition, % at 20 µM; actives 0.64% (n = 360,000); recombinant SENP8, Nedd8 substrate fluorescence; Q96LD8; in the data active = inhibition mostly above about 40%, no sharp cut-off; inactive = mostly below about 27%
# SENP6 inh = SENP6 protease inhibition; Q9GZR1; Recombinant SENP6 catalytic domain, aminoluciferin luminescence; inhibition, % at 10 µM; actives 1.8% (n = 330,000);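 active = inhibition above about 50% at the single tested dose, limit read from the data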
# C8 TRAIL sens = sensitizes caspase-8 expressing cells to TRAIL | actives 1% (n = 360,000) | NB7+C8 cells + TRAIL, ATPlite viability luminescence | AID 624354 | inhibition (viability loss, TRAIL sensitization), % at 10 µM;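 active = compounds causing at least 50% loss of cell viability in the single-dose screen, relative to plate controls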
# SENP8 block-2 = inhibitors of human SENP8 protease; purified SENP8, Z-RLRGG-aminoluciferin cleavage, luminescence; inhibition, % at 10 µM; actives 1.2% (n = 330,000); AID 2540; in the data active = inhibition above about 50%
# SENP7 inh = SENP7 protease inhibition; inhibition, % at 5 µM; actives 1.5% (n = 330,000); AID 434973; recombinant SENP7, Z-RLRGG-aminoluciferin luminescence, 40 min;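 active = inhibition above about 50% at the single test dose, limit read from the data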
# Target sequence (Q9BQF6 706-1050 limits assumed): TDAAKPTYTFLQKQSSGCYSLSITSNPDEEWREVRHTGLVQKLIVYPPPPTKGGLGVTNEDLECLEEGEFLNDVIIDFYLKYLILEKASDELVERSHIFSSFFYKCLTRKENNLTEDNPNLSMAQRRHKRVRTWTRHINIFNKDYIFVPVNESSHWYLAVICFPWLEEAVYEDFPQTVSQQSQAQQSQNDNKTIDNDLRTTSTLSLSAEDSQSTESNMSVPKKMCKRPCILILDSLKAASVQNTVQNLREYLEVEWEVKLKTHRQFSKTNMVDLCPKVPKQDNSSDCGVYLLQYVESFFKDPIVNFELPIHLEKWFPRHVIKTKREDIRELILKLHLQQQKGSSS
# PPC-1+TRAIL kill = kills PPC-1 cancer cells in the presence of TRAIL; PPC-1 cells + TRAIL, ATPLite viability luminescence; cell killing (% activity), % at 4 µM or 5 µM; actives 0.41% (n = 220,000); AID 1443;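 active = cell killing above 50% in the first pass at 4 µM, then a duplicate retest at 5 µM averaging 50% or more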
# Hits are given with their value; . = inactive; / = no result shown.
SMILES,SENP8 block-1,SENP6 inh,C8 TRAIL sens,SENP8 block-2,SENP7 inh,PPC-1+TRAIL kill
CCOC(=O)[C@]12Cc3c(cc(OC)c(OC)c3OC)[C@H]1N(C)C(=O)c1cc(OC)ccc12,.,/,.,/,/,/
Cn1c(O)c(/C=N/N2CCOCC2)c(=O)n(C)c1=S,.,.,.,.,.,.
COC1C(C)OC(OC2CC(C)(O)Cc3cc4c(c(O)c32)C(=O)c2c(O)cc3c(c2C4=O)OC2OC3(C)C(O)C(N(C)C)C2O)C(OC)C1(C)OC (centres undefined),41,/,.,/,/,/
CCCC1(CCC)C(=O)NC(=Nc2ccccc2)NC1=O,.,.,.,.,.,.
CN1C(=O)C(=Cc2ccc(N3CCCCC3)o2)C(=O)N(C)C1=S,43,.,.,.,.,.
COC12C(COC(N)=O)C3=C(C(=O)C(C)=C(N)C3=O)N1CC1C2N1C (centres undefined),.,.,.,.,.,.
Brc1ccc2c(c1)C(OC1CN3CCC1CC3)c1ccccc1CS2 (centres undefined),.,.,.,.,.,82.0
CC(=O)OC1C(O)C(C)OC(OC2C(OC(=O)C3CCC4C(C3)OC3(CC(OC(=O)/C=C/c5ccccc5)C(C)CO3)C43CO3)OC(C)C(O)C2OC(C)=O)C1O (centres undefined),.,/,64,/,/,/
CC[n+]1c(-c2ccccc2)c2cc(N)ccc2c2ccc(N)cc21,97,/,.,/,/,/
C/C1=C\[C@@H](C)C/C=C/[C@H]2[C@@H]3O[C@]3(C)[C@@H](C)[C@H]3[C@H](Cc4c[nH]c5ccccc45)NC(=O)[C@]32C(=O)/C=C/C(=O)[C@@H]1O,.,.,.,.,.,.
C[C@@H]1C[C@@H]([C@H](O)CC2CC(=O)NC(=O)C2)C(=O)[C@@H](C)C1,.,.,.,.,.,/
O=[N+]([O-])/C=C/c1c(Cl)cccc1Cl,.,/,71.5,/,/,/
CN(C)C(=O)Oc1cccc(-c2cn3cc(Cl)ccc3n2)c1,.,.,.,.,.,.
CCN(CC)c1ccc(/C=C/[N+](=O)[O-])cc1,.,.,.,.,.,.
CCCCCc1cc(O)c2c3c(c(=O)oc2c1)CN(C)CC3,.,.,.,.,.,.
CCOC(=O)c1c(N)n(Cc2ccco2)c2nc3ccccc3nc12,.,.,.,.,.,.
CCn1nc(-c2cccs2)nc2c(=O)n(C)c(=O)nc1-2,80,/,95,/,/,.
CCN(CC)c1ccc(C=C2C(=O)N(C)C(=S)N(C)C2=O)o1,.,.,.,.,.,.
COc1c(C=C2C(=O)NC(=O)NC2=O)c(CCN(C)C(=O)c2ccccc2)cc2c1OCO2,44,.,.,.,.,/
N#CC(C#N)=NNc1ccc(-n2ccc(C(F)(F)F)n2)cc1,.,.,.,.,.,.
COc1ccc(N2C(=O)NC(=O)/C(=C\c3ccc([N+](=O)[O-])s3)C2=O)cc1,44,.,.,.,.,.
COC(=O)C1=C(c2ccc(F)cc2F)C[C@@H]2CC[C@H]1N2C(=O)N1CCC(O)CC1,.,.,.,.,.,/
CCOC(=O)[C@]12Cc3cc(C)ccc3[C@H]1N(C(C)C)C(=O)c1ccccc12,.,/,83,/,/,/
CCOc1ccc2nc(N=Nc3c(O)[nH]c(=O)[nH]c3=O)sc2c1,44.9,.,.,.,.,.
Cc1ccc(NC(=O)CN2C(=O)CN=C(c3ccccc3)c3cc(Cl)ccc32)cc1,.,.,57,.,.,.
C[C@@H]1O[C@@H](O[C@@H]2C=C3CC[C@@H]4C(CC[C@]5(C)[C@@H](c6ccc(=O)oc6)CC[C@]45O)[C@@]3(C)CC2)[C@H](O)[C@H](O)[C@H]1O (some centres undefined),.,.,75.8,.,.,/
Cc1cc(O)c(CN2CC=C(c3ccccc3)CC2)cc1C(C)C,.,.,.,.,.,/
CC1=CC2/C=C(\C)CCC(O)C(O)/C=C/C(=O)C23C(=O)NC(CC(C)C)C3C1C (centres undefined),.,.,91,.,.,.

# Screening results from PubChem BioAssay.
